The list is not random: actives were taken first. Their share in the collection is about 4%.
NTMT1 inh – Primary qHTS for Inhibitors of N-terminal methyltransferase 1 (NTMT1): MTaseGlo Assay. NTMT1 MTase-Glo SAH luminescence, purified enzyme. Potency, µM (doses to about 114 µM), for the others: at the top dose activity change, negative = inhibition, actives largely listed as inhibitors. 2.5% of 59,000 active. AID 1645870, 2021;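 further: potency means the concentration at half of the fitted maximal effect; plate controls were DMSO vehicle for no effect and no enzyme for full effect; nearly all actives have a fitted effect of over 65% in size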
p53null 32C kill – qHTS Screen for Compounds that Selectively Target Cancer Cells with p53 Mutations: Cytotoxicity of p53 Null Cells at the Permissive Temperature | H1299-neo p53 null cells, ATP luminescence, 24 h, 32C | 0.62% of 55,000 active | Potency, µM (top dose mostly 46.1 µM), inactives show at the top dose activity change, negative = cytotoxicity, hits mostly cytotoxic;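 further: potency means the concentration at half of the fitted maximal effect; 0% = DMSO only and -100% = full killing by 100 µM tamoxifen; nearly all actives have a fitted effect of over 55% in size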
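H1299-neo (p53-null) cells, 600/well, were pre-incubated overnight at 37C, then exposed to compounds at up to 46 uM for 24 hr at 32C. Viability was measured as ATP content by luminescence, and AC50 values came from Hill fits.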
DRV1 agonist – qHTS for Agonists of Human Resolvin D1 Receptor DRV1. Probable G-protein coupled receptor 32 (Homo sapiens), O75388. CHO-K1 GPR32 beta-arrestin PathHunter luminescence, 90 min; zero percent set by DMSO-only wells. activation, % at 76.9 µM. 2.5% of 48,000 active. AID 1346428, 2018;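 active means activation of at least 60% and not above a set upper limit, about 1 call in 100 departs from these limits; inconclusive means activation of 40% to 60%, or above that upper limit; inactive means activation under 40%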; further: 0% is about no effect
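Luminescent readout of beta-Gal complementation quantifies ligand-induced beta-arrestin association with GPR32 in CHO-K1 cells; 90 min compound incubation at 37 °C, detection 1 h at room temperature.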
p53null 39C kill – qHTS Screen for Compounds that Selectively Target Cancer Cells with p53 Mutations: Cytotoxicity of p53 Null Cells at the Nonpermissive Temperature; Potency, µM (highest dose often 46.1 µM), for inactives: at the top dose activity, negative = cell killing, most hits filed as cytotoxic; 0.97% of 55,000 active; H1299 p53-null (neo) cells, 39C, ATPlite viability, 24 h;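 further: potency means the concentration at half of the fitted maximal effect; 0% = DMSO only and -100% = full killing by 100 µM tamoxifen; nearly all actives have a fitted effect of over 50% in size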
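H1299 lung cancer cells, p53-null (H1299-neo) or expressing p53 A138V (H1299-p53A138V), were plated overnight at 37C, then exposed to compounds at up to 46 uM for 24 hr at 39C. Viability was read by ATP-based luminescence.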
SKOV3 invasion – Primary qHTS assay for Inhibitors of ovarian cancer metastasis using an organotypic tumor microenvironment (TME) model; SKOV3ip1-GFP adhesion/invasion on 3D omental model, fluorescence; Potency, µM (highest dose often 45.8 µM), without a hit: at the highest dose activity change, negative = inhibition, hits mostly inhibitors; 0.1% of 46,000 active; AID 1963576, 2024;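 further: potency means the concentration at half of the fitted maximal effect; plate controls were DMSO wells for no effect and tomatine positive control wells for full effect; nearly all actives have a fitted effect of over 65% in size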
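Adhesion/invasion was scored as fixed GFP-labeled SKOV3ip1 cell counts (488/509 nm), normalized to DMSO and tomatine controls. Cancer cells in serum-free medium, with four compound doses (0.36-46 umol/L), sat 2 hr at RT then 16 hr at 37 C on a 48 hr fibroblast/mesothelial/ECM culture.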
GALC G270D up – A Novel Cell-Based Assay to Identify Small Molecules for B -Galactocerebrosidase | P54803 | 145M-Twi-hGALC-G270D cells, HMU-beta-Gal fluorescence, 48 h | Potency, µM (highest dose often 57.5 µM), actives largely listed as activators | 0.1% of 45,000 active | AID 1159614, 2016; further: potency means the concentration at half of the fitted maximal effect; 0% is about no effect; nearly all actives have a fitted effect of over 65% in size
Target sequence (P54803 whole entry G286D): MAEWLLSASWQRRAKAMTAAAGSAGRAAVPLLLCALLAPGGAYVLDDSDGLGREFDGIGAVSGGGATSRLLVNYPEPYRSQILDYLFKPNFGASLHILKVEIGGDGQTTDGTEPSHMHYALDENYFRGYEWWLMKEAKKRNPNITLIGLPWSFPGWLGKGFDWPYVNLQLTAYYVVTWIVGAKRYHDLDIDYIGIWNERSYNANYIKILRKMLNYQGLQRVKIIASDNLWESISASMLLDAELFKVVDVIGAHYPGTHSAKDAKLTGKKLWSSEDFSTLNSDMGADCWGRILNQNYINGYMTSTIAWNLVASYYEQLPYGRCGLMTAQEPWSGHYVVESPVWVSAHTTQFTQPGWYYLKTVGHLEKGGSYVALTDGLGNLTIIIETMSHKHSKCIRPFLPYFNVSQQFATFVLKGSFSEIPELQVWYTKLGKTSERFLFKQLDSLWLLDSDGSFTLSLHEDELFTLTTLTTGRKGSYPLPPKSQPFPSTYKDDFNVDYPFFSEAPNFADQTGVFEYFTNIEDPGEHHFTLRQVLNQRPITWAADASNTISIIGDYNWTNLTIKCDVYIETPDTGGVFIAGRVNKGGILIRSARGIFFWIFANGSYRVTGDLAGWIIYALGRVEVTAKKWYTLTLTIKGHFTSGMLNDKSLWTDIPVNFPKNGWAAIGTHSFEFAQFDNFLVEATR
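qHTS, 1536-well; 145M-Twi-hGALC-G270D cells (WT line also made) in DMEM/F12 + 10% FBS; compound incubation on live cells; HMU-β-gal 0.1 mM final, pH 5.2, NaTC; carbonate stop; fluorescence increase = enhanced residual activity.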
An asterisk follows results filed as active; i = inactive; ? = inconclusive; · = not tested or not shown; [ ] = another dose, or the depositor's remark. Unless noted, the call rests on the fitted dose curve; in most records, active means well fitted curve in the direction sought with a large enough effect; inconclusive means small, poorly fitted or top-dose-only effect, or another doubt; inactive means no such curve, though single readings can be large; an effect the other way counts as inactive or inconclusive.

SMILES | NTMT1 inh | p53null 32C kill | DRV1 agonist | p53null 39C kill | SKOV3 invasion | GALC G270D up
CCCCn1ccc(N2CCC(c3ccccc3)CC2)c(Cl)c1=O | -19%[57.5 µM] | · | · | · | · | ·
CCCCNC(=O)c1ccc(-c2nc(CS(=O)(=O)c3ccc(C)cc3)c(C)o2)cc1 | 15% | 12% | 69* | -16% | 0% | i
Cc1ccc(-n2ncc3c(NCCCN4CCOCC4)ncnc32)cc1Cl | ? | 5% | 14 | -8% | 0% | i
CCc1ccc(NC(=O)c2ccc3c(O)c(S(=O)(=O)c4ccccc4)c(=O)[nH]c3c2)cc1 | -4% | 13µM* | 6 | ? | 2% | i
COc1cccc(NC(=O)CSc2c3c(nc4ccccc24)CCCC3)c1 | -2% | 54% | 38 | -16% | 11µM* | i
Cc1ccc(C)c(CN2C(=O)C(O)(c3c(C)[nH]c4ccccc34)c3ccccc32)c1 (stereo unspecified) | 2% | -10% | -11 | -8% | i | i
NC(N)=NC(=O)c1cnn(-c2cccc3ncccc23)c1C1CC1 | 15%[57.5 µM] | · | · | · | · | ·
Cc1c[nH]c2nc(Nc3ccc(N4CCN(C)CC4)c(F)c3)nc(-c3cccc(CC#N)c3)c12 | 25µM* | · | · | · | · | ·
O=C(Cn1c(SCC(=O)Nc2ccc(F)cc2)nc2ccccc21)NCc1ccccc1Cl | -2% | -15% | 70* | ? | -12% | i
O=S(=O)(Nc1cnc2ccccc2c1)c1ccc(NCc2ccc(Br)cc2O)cc1 | -4% | · | · | · | · | ·
CC(C)n1c(=N)c(C(=O)NCc2cccnc2)cc2c(=O)n3ccccc3nc21 | 10% | -1% | -7 | -5% | -15% | 4µM*
O=c1c(-c2ccc(O)cc2)coc2cc(O[C@@H]3O[C@H](CO)[C@@H](O)[C@H](O)[C@H]3O)ccc12 | 7% | · | · | · | · | ·
COc1ccc(NC(=O)c2sc3nc4c(cc3c2N)CCCCCC4)cc1Cl | -12% | -14% | 27 | ? | -22% | i
COC(=O)c1ccc(O)c2ncc(NC3CCNCC3)cc12 | -1% | · | · | · | · | ·
CCCCS(=O)(=O)c1oc(-c2cccs2)nc1S(=O)(=O)c1ccc(F)cc1 | -3% | 23% | -8 | 55% | ? | i
Nc1nc(=S)c2[nH]cnc2[nH]1 | 3.5µM* | · | -51 | · | -28% | i
CN1CCCN(C(=O)c2cccc(-c3ccc(/C=C4\C(=O)Nc5ccc(Cl)cc54)o3)c2)CC1 | 7.9µM* | · | · | · | · | ·
CCCN(CCC)CC(O)Cn1cc(/C=C/C(=O)c2ccc(OCC)cc2)c2ccccc21 (stereo unspecified) | -4% | ? | ? | 20µM* | -19% | 35µM*
COc1ccc(-c2nc(CSc3nc4ncccc4[nH]3)c(C)o2)cc1OC | -6% | -19% | -8 | -18% | i | i
COc1ccccc1NC(=O)c1c(NCc2ccc(C)o2)sc2c1CCCCC2 | 28µM* | ? | -19 | 20% | i | i
COc1cc(C)c(C(=O)NC2C(C)OC(OC3CCC(C)C4C3C=C(C)C3/C(C)=C\CC/C(C)=C/C5(C)C=C(C(=O)O)C(C)CC56OC(=O)/C(=C(\O)C34C)C6=O)C(O)C2(C)O)c(O)c1 (stereo unspecified) | -8%[12.6 µM] | · | · | · | · | ·
COc1cccc(CSc2nc3n(n2)C(c2ccc(C(=O)O)cc2)C(C(=O)Nc2ccccc2)=C(C)N3)c1 (stereo unspecified) | 45µM* | 4% | 17 | -1% | i | i
CCc1ccc(NCc2cc3cc4c(cc3n(CC(=O)Nc3cccc(OC)c3)c2=O)OCO4)cc1 | -15% | 1% | -44 | 12% | 7% | 28µM*
